Growth data for 40 compounds are collected here from PubChem BioAssay (NCI).

This is part of a sample that, as a whole, favours compounds with a hit. Of some 83,000 tested, about 20% had one in any assay.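 Treatment: one concentration, 48 hours, 96-well format. Scoring: percent growth, with anything below 10 considered active.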 Calls of active or inactive are those of the source.

For this assay, the system named is MDA-MB-468 breast. The experiment in a line: NCI-60 one-dose screen, 48 h (100 = growth as untreated, 0 = no growth, -100 = all killed). Particulars: 10 µM unless noted.
As for `COc1cc2oc(-c3ccc(NC(=O)c4ccccc4)cc3)cc(=O)c2c(OC)c1OC`, the growth is 96.5% (inactive).

Consider `COc1cc2nc(Cl)nc(Nc3ccc(S(=O)(=O)Nc4nccs4)cc3)c2cc1OC`, for which the growth is 102% (inactive).

Take `COc1ccc(/C=N/C2=C(C#N)C(c3ccc(N(C)C)cc3)c3ccc4ccccc4c3O2)cc1` (stereo not given): the growth is 84.3% (inactive).

`CCOC(=O)c1sc2nc(-c3cccc(O)c3)nc(N3CCOCC3)c2c1C`: the growth was 47.5% (inactive).

On to `Cc1ccc(NC(=O)c2cc(NCc3cc(O)ccc3O)ccc2O)cc1`, for which the growth is 86.6% (inactive).

Turning to `Cc1ccc2c(n1)C(=O)C(Cl)=C(Nc1cc(C(F)(F)F)cc(C(F)(F)F)c1)C2=O`, the growth is 32.5% (inactive).

For `COc1ccc(C2C3=C(COC3=O)N(CCO)c3cc4c(cc32)OCO4)cc1OC` (stereo not given), the growth was 8.1% (active).

Take `CSc1nc2ncncc2[nH]1`: the growth was 103% (inactive).

As to `O=C(Nc1cccc(-n2cc(-c3ccncc3)c(-c3cc(O)cc(Cl)c3)n2)c1)c1ccc(N2CCOCC2)c(C(F)(F)F)c1`, the growth is 26% (inactive).

As for `CC(=O)c1nn(-c2ccccc2)/c(=N/N=Cc2cn(-c3ccccc3)nc2-c2cc3ccccc3oc2=O)s1`, the growth is 103% (inactive).

As for `N/C(=N\C(N)=N\c1nc2ccccc2s1)c1ccncc1Cl`, the growth was 90.3% (inactive).

Take `O=[N+]([O-])C1C(c2ccccc2)C12c1ccccc1-c1ccccc12` (stereo not given): the growth was -26% (active).

Turning to `COc1ccc(/C=N/N=C(/c2ccccc2)c2ccc3nc(-c4ccc(Cl)cc4)[nH]c3c2)cc1`, the growth was 70% (inactive).

Regarding `CC1=N[C@@H]2CN(C(=O)OC(C)(C)C)C[C@@H]2n2c1cc1ccccc1c2=O`, the growth is 111% (inactive).

Regarding `O=C(O)CC1Cc2ccccc2C1C(=O)O` (stereo not given), the growth is 106% (inactive).

Turning to `COc1ccc(C(=O)/C=C/c2cccc([N+](=O)[O-])c2)c(OC)c1`, the growth was -3.24% (active).

With `Cc1[nH]n(-c2ccccc2)c(=O)c1C=NC(=S)C(N)=S`, the growth was 95.9% (inactive).

As for `COc1ccc2nc3c(n2c1)C(=O)C(=O)c1ccccc1-3`, the growth was -10.8% (active).

Regarding `COc1cc2c3cc1Oc1c(OC)c(OC)cc4c1C(Cc1ccc(O)c(c1)Oc1ccc(cc1)CC3N(C)CC2)N(C)CC4` (stereo not given), the growth is -72.3% (active).

In the case of `CCc1cc(O)ccc1Nc1cc(-c2ccc(-n3cccn3)cc2)[nH]n1`, the growth is 58.8% (inactive).

With `Cc1ccc(/C=C(\C#N)c2cc3ccccc3n2C)cc1`, the growth is 23.6% (inactive).

On to `COCCn1cc(-c2csc(-c3c[nH]c4ccc(F)cc34)n2)c2cccnc21`, for which the growth is -6.83% (active).

Consider `COc1ccc(-c2nc3sc(-c4ccccc4)c(-c4ccccc4)n3c2/C=C/C(=O)c2ccccn2)cc1`, for which the growth was 60% (inactive).

Consider `COC(=O)c1nc(-c2ccc(C)cc2)oc1N1CCOCC1`, for which the growth is 82.1% (inactive).

In the case of `COc1cc(/C=C/C(=O)c2ccc(Cl)cc2)cc(CN2CCCCC2)c1O`, the growth was 93.2% (inactive).

Consider `CCc1ncnc2c1ccn2C(C)c1ccc(OC)c(F)c1` (stereo not given), for which the growth was -1.21% (active).

`Cn1cc(C(=O)c2nc(-c3c[nH]c4ccccc34)no2)c2ccccc21`: the growth was -4.38% (active).

Take `Cn1ccnc1C(=O)/C=C/c1ccc(CC(=O)Nc2ccc(F)cc2)cc1`: the growth was -4.62% (active).

`C=CCn1c(SCC(=O)Nc2ccc(OC)cc2)nnc1-c1ccc(Cl)cc1`: the growth was 81% (inactive).

On to `Cn1ccnc1C(=O)/C=C/c1ccc(C(=O)Nc2ccc(S(F)(F)(F)(F)F)cc2)cc1`, for which the growth is 14.5% (inactive).

`COc1ccc(C(Cc2ccccc2)NCCN2CCOCC2)cc1` (stereo not given): the growth is 99.6% (inactive).

Turning to `Cc1ccc(S(=O)(=O)c2ccc3[nH]c(=O)[nH]c(=O)c3c2)cc1`, the growth is 102% (inactive).

For `COc1ccc(S(=O)(=O)n2cc(C=O)c3ccccc32)c(OC)c1`, the growth is 84.7% (inactive).

For the compound `COCCC[C@H]1O[C@@](O)([C@H](C)[C@@H]2CC(OC)C(O)/C=C(C)/C=C(C)/C=C(\C)C(OC3O[C@@H](C)[C@H](O)C(O)[C@@H]3O)C(C)/C=C(C)/C=C(OC)/C=C(\C)C(=O)O2)C(OC)C(O)[C@]1(C)O[C@H]1C[C@@H](O)[C@H](O[C@H]2C[C@](C)(O)[C@H](O)C(C)O2)C(C)O1` (stereo not given in full), the growth was 9.61% (active).

Consider `O=C(Nc1ccc(NS(=O)(=O)c2ccc(F)cc2)cc1)C12CC3CC(CC(C3)C1)C2`, for which the growth was 96.5% (inactive).

Consider `Cc1ccc(-c2nn(Cc3cn(-c4cc(C)nc5ccccc45)nn3)c3ncnc(N)c23)cc1`, for which the growth is 15.4% (inactive).

Turning to `COc1ccc(C(=O)c2cc(OC)c(OC)c(OC)c2)cc1/C=C/C(=O)c1ccc(OC)c(OC)c1`, the growth was 8.42% (active).

As to `CCCCNc1nnc2n(Cc3ccccc3)c(=O)c3c4c(sc3n12)CCCC4`, the growth is 34.7% (inactive).

In the case of `NC(=S)N/N=C1\c2ccccc2-c2c(F)c(F)c(F)c(F)c21`, the growth is 25.8% (inactive).

`CN1CCc2c(sc3nc4n(-c5ccc(Cl)cc5)c(=O)[nH]n4c(=O)c23)C1`: the growth is 114% (inactive).
